# “And” between values parts separate entries of the source, which are not always exact repeats. Equal values may be shown once. Inconclusive results are not listed. The source made the active and inactive calls. The calls were made as follows, unless noted: active = hit-call score of the fitted dose curve at least 0.9, where 1 is the maximum; inconclusive = response in the unintended direction; inactive = score below 0.9.
# Legend:
# [1] = target: human Retinoic Acid Receptor beta (RARb), RARB (gene 5915) (UniProt P10826); test: ATG_RARb_TRANS: Attagene TRANS-FACTORIAL HepG2 Assay for human Retinoic Acid Receptor beta (AID 2283004)
# How it was run: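 HepG2, transient MRTU transfection, NR–Gal4 chimera, 24 h treatment; RT-PCR plus CE fluorescence detection of reporter mRNA; gain of signal vs DMSO.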
# [2] = target: human Retinoic Acid Receptor gamma (RARg), RARG (gene 5916) (UniProt P13631); test: ATG_RARg_TRANS: Attagene TRANS-FACTORIAL HepG2 Assay for human Retinoic Acid Receptor gamma (RARg) (AID 2283009)
# How it was run: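 TRANS format measured activity of exogenous NR-GAL4 fusion (RARg) in transfected HepG2 liver cells after 24 h dosing. Induced reporter RNA was detected by RT-PCR/capillary electrophoresis fluorescence, analysed in the positive direction against DMSO.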
# [3] = target: Peroxisome proliferator-activated receptor gamma (Homo sapiens) (UniProt P37231); test: NVS_NR_hPPARg: NovaScreen (NVS) Nuclear Receptor Binding Assay for human Peroxisome Proliferator-activated Receptor gamma (PPARg) (AID 2283370)
# How it was run: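 Fluorescence polarization measures competitive binding to extracted PPARg in a cell-free format. Reading is taken at 2 h; activity is signal loss relative to DMSO. Screening at 25 uM in duplicate preceded confirmatory dose series.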
# [4] = target: Bile acid receptor (Homo sapiens) (UniProt Q96RI1); test: OT_FXR_FXRSRC1_0480: Odyssey Thera (OT) 8-hour HEK293T Protein-Complementation Assay for Farnesoid X receptor/SRC-1 Co-activator (AID 2283383)
# How it was run: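 PCA, HEK293T, 8 h compound exposure; FXR–SRC-1 binding reconstitutes split reporter; fluorescence intensity; positive-direction fit vs DMSO.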
# [5] = target: Retinoic acid receptor alpha (Homo sapiens) (UniProt P10276); test: ATG_RARa_TRANS: Attagene TRANS-FACTORIAL HepG2 Assay for human Retinoic Acid Receptor alpha (RARa) (AID 2283005)
# How it was run: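 HepG2 cells transiently transfected with multiple reporter units expressing chimeric RARα-GAL4 fusion, with GAL4-UAS-driven reporters. After 24 h compound exposure, reporter mRNA induction quantified by RT-PCR and capillary electrophoresis with fluorescent labeling; gain-of-signal fitted relative to DMSO control.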
# [6] = CEETOX_H295R_OHPREG: CeeTox H295R High-throughput Steroidogenesis Assay for OH-Pregnenolone (OHPREG) (AID 2283434; active = hit-call score of the fitted dose curve at least 0.9, where 1 is the maximum; inactive = score below 0.9); details: actives raise or lower the signal
# How it was run: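 Readout: HPLC-MS/MS of 17alpha-hydroxypregnenolone in medium after 48 h chemical exposure of H295R cells pretreated with forskolin. Values fitted bidirectionally relative to DMSO; chemicals reducing viability to 20–70% were retested after 10-fold dilution.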
# [7] = CEETOX_H295R_OHPROG: CeeTox H295R High-throughput Steroidogenesis Assay for OH-Progesterone (OHPROG) (AID 2283435; active = hit-call score of the fitted dose curve at least 0.9, where 1 is the maximum; inactive = score below 0.9;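 as to AC50: human adrenal H295R cells primed 48 h with 10 µM forskolin; 17alpha-hydroxyprogesterone secreted into medium measured by HPLC-MS/MS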); details: actives raise or lower the signal
# How it was run: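 Steps: seed H295R cells and adhere overnight; stimulate with 10 uM forskolin for 48 h; replace with chemical-containing medium (0.1% DMSO) for 48 h; extract medium with MTBE; quantify 17alpha-hydroxyprogesterone by reverse-phase C18 HPLC-MS/MS against a 7-point curve.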
# [8] = CEETOX_H295R_PROG: CeeTox H295R High-throughput Steroidogenesis Assay for Progesterone (PROG) (AID 2283442; active = hit-call score of the fitted dose curve at least 0.9, where 1 is the maximum; inactive = score below 0.9;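 also: human H295R adrenal cells primed with 10 µM forskolin before dosing; progesterone secreted into medium by H295R cells measured by HPLC-MS/MS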); details: actives raise or lower the signal
# How it was run: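 Adrenal H295R line, forskolin-stimulated (10 uM, 48 h) before dosing. 48 h exposure, 0.1% DMSO vehicle. Secreted progesterone by reverse-phase HPLC with ESI+ MS/MS quantification; DMSO-normalised bidirectional curve fit.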
# [9] = CEETOX_H295R_MTT_cell_viability: Viability Assessment in the CeeTox HT-H295R MTT Assay (AID 2283718; active = hit-call score of the fitted dose curve at least 0.9, where 1 is the maximum; inactive = score below 0.9)
# How it was run: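 H295R cells prestimulated 48 h with 10 uM forskolin, then exposed 48 h to test chemical (0.1% DMSO final). Viability by MTT (0.5 mg/ml, 4 h, 37 C), absorbance 570/650 nm; percent change versus DMSO, bidirectional fit.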
# [10] = target: rat CYP2C12, Cyp2c12 (gene 25011) (UniProt P11510); test: NVS_ADME_rCYP2C12: NovaScreen (NVS) CYP450-related Enzyme Activity (ADME) Assay for rat CYP2C12 (AID 2283119)
# rat CYP2C12, Cyp2c12 (gene 25011), sequence (P11510 whole entry, looked up): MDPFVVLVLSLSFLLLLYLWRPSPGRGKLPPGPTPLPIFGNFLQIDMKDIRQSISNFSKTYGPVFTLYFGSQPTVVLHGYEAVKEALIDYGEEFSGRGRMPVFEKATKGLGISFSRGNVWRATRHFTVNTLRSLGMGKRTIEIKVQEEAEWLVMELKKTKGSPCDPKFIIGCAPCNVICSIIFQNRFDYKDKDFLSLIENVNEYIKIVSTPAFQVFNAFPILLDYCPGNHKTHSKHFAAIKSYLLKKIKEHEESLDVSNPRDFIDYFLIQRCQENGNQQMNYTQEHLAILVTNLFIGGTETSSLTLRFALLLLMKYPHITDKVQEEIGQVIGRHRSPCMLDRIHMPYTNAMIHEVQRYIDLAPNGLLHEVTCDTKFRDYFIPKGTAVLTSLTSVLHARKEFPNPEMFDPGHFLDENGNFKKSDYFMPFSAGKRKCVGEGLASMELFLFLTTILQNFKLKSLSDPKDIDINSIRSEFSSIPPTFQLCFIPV
# How it was run: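 Fluorescent-substrate turnover by recombinant rat CYP2C12, measured at 0.5 h, normalized to acetonitrile vehicle. Chemicals screened first at a single 10 uM concentration in duplicate, with concentration series for actives.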
# [11] = target: human Mitogen-Activated Protein Kinase 1 (MAPK 1), MAPK1 (gene 5594) (UniProt P28482); test: NVS_ENZ_hMAPK1: NovaScreen (NVS) Enzymatic Assay for human Mitogen-Activated Protein Kinase 1 (MAPK 1) (AID 2283175)
# How it was run: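 Cell-free recombinant human MAPK1 enzymatic assay, fluorescence/electrophoretic mobility shift read at 1 h; loss of signal vs DMSO. Primary screen in duplicate at 25 uM; actives (e.g. ≥30% inhibition) run as concentration-response up to 50 uM.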
# [12] = ATG_M_32_XSP2: Attagene TRANS-FACTORIAL Multi-Species (XSP2) HepG2 Assay for M19 Transcription Factor (Internal Marker) (AID 2283826)
# How it was run: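 Total RNA is taken from compound-treated HepG2 cells after 24 h and reverse-transcribed; reporter cDNA is PCR-amplified, end-labelled with 6-FAM, digested with HpaI for 2h at 37 C and sized by capillary electrophoresis. Activity is fitted in the positive direction against DMSO.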
# [13] = CCTE_Harrill_HTTr_Apoptosis_PRF_DMEM_12hr: (Pilot) CCTE's 12-hour Apoptosis Assessment for the High-Throughput Transcriptomics (HTTr) Platform, in MCF-7 cells cultured in phenol red-free DMEM + 10% charcoal-stripped fetal bovine serum, Harrill Lab (AID 2283985; active = hit-call score of the fitted dose curve at least 0.9, where 1 is the maximum; inactive = score below 0.9)
# How it was run: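 Caspase-3/7 activity by CellEvent Green high content imaging after 12 h compound exposure (eight concentrations) in MCF-7 grown in phenol red-free DMEM plus 10% charcoal-stripped serum; DMSO as baseline.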
# [14] = target: Norway rat Vesicular Monoamine Transporter (VMAT2), neurotransmitter transporter, Slc18a2 (gene 25549) (UniProt Q01827); test: NVS_TR_rVMAT2: NovaScreen (NVS) Transporter Assay for Norway rat Vesicular Monoamine Transporter (VMAT2), neurotransmitter transporter (AID 2283376);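 also: actives lower the bound radioligand signal below the DMSO level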
# Norway rat Vesicular Monoamine Transporter (VMAT2), neurotransmitter transporter, Slc18a2 (gene 25549), sequence (Q01827 whole entry, looked up): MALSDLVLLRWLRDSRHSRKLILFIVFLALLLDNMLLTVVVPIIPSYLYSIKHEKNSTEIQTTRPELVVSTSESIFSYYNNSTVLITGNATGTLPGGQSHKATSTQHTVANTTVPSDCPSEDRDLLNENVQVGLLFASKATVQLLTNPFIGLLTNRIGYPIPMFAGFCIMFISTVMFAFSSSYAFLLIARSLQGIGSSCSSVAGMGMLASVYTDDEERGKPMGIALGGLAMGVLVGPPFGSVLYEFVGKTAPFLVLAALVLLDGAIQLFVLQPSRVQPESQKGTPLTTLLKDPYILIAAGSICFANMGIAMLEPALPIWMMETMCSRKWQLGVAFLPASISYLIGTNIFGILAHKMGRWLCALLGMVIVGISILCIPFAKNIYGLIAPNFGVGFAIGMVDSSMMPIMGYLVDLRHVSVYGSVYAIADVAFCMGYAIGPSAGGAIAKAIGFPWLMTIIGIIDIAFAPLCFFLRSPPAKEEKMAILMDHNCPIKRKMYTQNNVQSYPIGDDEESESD
# How it was run: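 Binding endpoint from rat forebrain tissue, cell-free; 1 h incubation; filtered radioligand counted; 25 uM duplicate primary then dose series; DMSO negative control.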
# [15] = target: human AMP-activated Protein Kinase, alpha 1 (AMPKa1), PRKAA1 (gene 5562) (UniProt Q13131); test: NVS_ENZ_hAMPKa1: NovaScreen (NVS) Enzymatic Assay for human AMP-activated Protein Kinase, alpha 1 (AMPKa1) (AID 2283130)
# How it was run: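 Compounds were screened in duplicate at 25 uM, and those reaching ~30% inhibition were titrated up to 50 uM. The enzyme was recombinant human AMPKα1, and kinase turnover was read by fluorescence/mobility shift 1 h post-dosing as loss of signal versus DMSO.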
# [16] = target: Protein deacetylase HDAC6 (Homo sapiens) (UniProt Q9UBN7); test: NVS_ENZ_hHDAC6: NovaScreen (NVS) Enzymatic Assay for human Histone Deacetylase 6 (HDAC6) (AID 2283164)
# Protein deacetylase HDAC6 (Homo sapiens), sequence (Q9UBN7 whole entry, looked up): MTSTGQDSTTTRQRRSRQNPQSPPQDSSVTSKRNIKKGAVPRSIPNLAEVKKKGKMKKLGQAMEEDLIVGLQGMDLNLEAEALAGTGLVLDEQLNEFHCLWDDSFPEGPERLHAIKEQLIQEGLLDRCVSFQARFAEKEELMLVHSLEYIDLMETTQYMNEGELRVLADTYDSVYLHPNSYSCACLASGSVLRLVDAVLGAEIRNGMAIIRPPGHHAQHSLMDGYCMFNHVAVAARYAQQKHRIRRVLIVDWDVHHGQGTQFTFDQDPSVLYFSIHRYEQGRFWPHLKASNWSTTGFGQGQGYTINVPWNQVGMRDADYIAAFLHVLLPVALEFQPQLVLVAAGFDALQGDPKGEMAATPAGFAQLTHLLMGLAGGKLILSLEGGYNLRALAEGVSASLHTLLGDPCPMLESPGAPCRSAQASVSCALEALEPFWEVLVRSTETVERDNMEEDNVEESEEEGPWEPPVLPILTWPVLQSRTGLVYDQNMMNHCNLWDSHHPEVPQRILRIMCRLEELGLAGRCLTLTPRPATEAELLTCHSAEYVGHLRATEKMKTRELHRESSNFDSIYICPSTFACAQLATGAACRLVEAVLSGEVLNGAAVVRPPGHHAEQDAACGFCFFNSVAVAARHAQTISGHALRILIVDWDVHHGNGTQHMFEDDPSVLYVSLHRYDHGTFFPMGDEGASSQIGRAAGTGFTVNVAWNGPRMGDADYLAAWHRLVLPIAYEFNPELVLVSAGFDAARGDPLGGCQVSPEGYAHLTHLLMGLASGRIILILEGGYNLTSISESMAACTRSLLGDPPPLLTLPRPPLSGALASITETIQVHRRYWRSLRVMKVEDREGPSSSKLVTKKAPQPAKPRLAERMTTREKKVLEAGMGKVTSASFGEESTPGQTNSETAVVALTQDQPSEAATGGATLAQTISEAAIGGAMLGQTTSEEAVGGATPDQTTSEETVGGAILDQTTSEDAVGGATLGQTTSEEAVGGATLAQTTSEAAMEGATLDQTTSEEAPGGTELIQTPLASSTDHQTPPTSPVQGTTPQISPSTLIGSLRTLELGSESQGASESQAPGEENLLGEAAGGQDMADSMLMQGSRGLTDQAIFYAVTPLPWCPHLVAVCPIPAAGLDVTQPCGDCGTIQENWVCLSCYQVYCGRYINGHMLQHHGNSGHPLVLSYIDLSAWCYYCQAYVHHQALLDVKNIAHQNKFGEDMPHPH
# How it was run: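 Concentration-response runs up to 50 uM followed a duplicate 25 uM single-point screen. Deacetylase activity of recombinant human HDAC6 read by fluorescence after 1 h, with mobility-shift separation of substrate and product; DMSO as baseline.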
# [17] = target: human Matrix Metalloproteinase-1 (MMP1), MMP1 (gene 4312) (UniProt P03956); test: NVS_ENZ_hMMP1: NovaScreen (NVS) Enzymatic Assay for human Matrix Metalloproteinase-1 (MMP1) (AID 2283181)
# human Matrix Metalloproteinase-1 (MMP1), MMP1 (gene 4312), sequence (P03956 whole entry, looked up): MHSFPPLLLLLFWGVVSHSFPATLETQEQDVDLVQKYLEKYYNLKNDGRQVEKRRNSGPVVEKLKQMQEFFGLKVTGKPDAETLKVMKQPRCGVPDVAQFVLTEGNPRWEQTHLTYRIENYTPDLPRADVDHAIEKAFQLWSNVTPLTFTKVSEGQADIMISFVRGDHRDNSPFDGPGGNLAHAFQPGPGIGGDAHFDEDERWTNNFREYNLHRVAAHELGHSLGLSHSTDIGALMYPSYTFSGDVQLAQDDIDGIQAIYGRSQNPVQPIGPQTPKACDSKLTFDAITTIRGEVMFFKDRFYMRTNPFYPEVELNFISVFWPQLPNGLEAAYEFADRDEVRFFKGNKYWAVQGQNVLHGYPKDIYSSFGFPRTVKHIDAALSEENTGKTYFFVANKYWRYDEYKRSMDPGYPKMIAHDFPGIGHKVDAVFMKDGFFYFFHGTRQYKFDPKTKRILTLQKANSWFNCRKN
# How it was run: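 Cell-free fluorescent substrate assay of human MMP1, read after 1 h. A single 25 uM duplicate screen was followed by concentration series to a maximum of 50 uM for actives meeting threshold; inhibition analysed against DMSO baseline.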
# [18] = target: rat Monoamine Oxidase, MAO-B, Peripheral (MAOBP), Maob (gene 25750) (UniProt P19643); test: NVS_ENZ_rMAOBP: NovaScreen (NVS) Enzymatic Assay for rat Monoamine Oxidase, MAO-B, Peripheral (MAOBP) (AID 2283242)
# rat Monoamine Oxidase, MAO-B, Peripheral (MAOBP), Maob (gene 25750), sequence (P19643 whole entry, looked up): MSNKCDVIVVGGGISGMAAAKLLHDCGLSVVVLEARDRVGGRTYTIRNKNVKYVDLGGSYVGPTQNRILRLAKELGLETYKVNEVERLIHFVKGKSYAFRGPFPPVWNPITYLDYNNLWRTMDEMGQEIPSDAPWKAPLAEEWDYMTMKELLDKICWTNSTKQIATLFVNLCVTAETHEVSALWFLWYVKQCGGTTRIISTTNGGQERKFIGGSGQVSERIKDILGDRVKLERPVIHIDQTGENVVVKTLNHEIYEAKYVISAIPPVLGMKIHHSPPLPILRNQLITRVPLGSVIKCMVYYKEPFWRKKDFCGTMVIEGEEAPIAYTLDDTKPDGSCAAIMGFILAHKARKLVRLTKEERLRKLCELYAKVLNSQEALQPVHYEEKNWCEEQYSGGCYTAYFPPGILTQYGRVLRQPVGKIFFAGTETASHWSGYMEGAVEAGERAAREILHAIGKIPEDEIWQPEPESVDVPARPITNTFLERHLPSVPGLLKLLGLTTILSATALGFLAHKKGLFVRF
# [19] = target: human MET Proto-Oncogene, Receptor Tyrosine Kinase (MET), MET (gene 4233) (UniProt P08581); test: NVS_ENZ_hMet: NovaScreen (NVS) Enzymatic Assay for human MET Proto-Oncogene, Receptor Tyrosine Kinase (MET) (AID 2283180)
# human MET Proto-Oncogene, Receptor Tyrosine Kinase (MET), MET (gene 4233), sequence (P08581 whole entry, looked up): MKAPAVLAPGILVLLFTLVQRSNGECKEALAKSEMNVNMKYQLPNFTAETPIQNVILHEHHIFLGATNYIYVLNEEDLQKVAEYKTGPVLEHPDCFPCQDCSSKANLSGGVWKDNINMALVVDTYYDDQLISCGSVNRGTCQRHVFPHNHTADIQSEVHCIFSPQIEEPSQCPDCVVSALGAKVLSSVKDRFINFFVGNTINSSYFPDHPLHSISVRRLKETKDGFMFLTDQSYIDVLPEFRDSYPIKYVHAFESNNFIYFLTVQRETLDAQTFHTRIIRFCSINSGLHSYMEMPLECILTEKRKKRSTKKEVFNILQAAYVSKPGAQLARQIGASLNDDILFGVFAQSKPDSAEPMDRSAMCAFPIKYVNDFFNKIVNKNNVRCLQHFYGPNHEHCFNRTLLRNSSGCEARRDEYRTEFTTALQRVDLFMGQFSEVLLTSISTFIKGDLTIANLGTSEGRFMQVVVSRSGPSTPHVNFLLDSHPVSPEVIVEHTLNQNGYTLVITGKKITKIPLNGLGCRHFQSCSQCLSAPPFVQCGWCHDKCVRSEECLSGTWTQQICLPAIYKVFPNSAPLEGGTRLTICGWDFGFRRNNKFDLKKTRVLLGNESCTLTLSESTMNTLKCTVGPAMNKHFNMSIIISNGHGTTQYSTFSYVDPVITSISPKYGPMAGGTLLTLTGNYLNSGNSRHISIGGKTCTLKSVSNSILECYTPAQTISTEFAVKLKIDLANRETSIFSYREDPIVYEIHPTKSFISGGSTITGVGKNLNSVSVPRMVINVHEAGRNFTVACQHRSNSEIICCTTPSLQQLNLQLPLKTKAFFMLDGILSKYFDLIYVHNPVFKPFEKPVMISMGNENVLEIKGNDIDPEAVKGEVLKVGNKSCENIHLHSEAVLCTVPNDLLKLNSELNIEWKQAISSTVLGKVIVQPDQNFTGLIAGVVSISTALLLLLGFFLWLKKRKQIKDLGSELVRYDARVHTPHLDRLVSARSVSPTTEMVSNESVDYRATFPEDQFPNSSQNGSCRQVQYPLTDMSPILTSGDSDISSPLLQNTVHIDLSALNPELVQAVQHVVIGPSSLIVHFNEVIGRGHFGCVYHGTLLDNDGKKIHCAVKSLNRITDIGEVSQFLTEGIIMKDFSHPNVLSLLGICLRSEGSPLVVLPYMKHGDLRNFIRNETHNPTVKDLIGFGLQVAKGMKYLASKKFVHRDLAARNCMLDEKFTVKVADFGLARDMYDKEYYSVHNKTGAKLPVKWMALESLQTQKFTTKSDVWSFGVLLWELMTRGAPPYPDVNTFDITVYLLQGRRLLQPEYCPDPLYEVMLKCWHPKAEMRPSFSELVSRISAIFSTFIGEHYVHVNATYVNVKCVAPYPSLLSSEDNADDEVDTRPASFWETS
# How it was run: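 Hits from a 25 uM duplicate screen were retested in concentration series up to 50 uM. Enzyme activity was measured by fluorescence after electrophoretic separation of product from substrate, 1 h after compound addition, relative to DMSO.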
# [20] = target: rat Corticotropin Releasing Factor Receptor (CRF), Crhr1 (gene 58959) (UniProt P35353); test: NVS_GPCR_rCRF: NovaScreen (NVS) G Protein-Coupled Receptor Assay for rat Corticotropin Releasing Factor Receptor (CRF) (AID 2283300)
# rat Corticotropin Releasing Factor Receptor (CRF), Crhr1 (gene 58959), sequence (P35353 whole entry, looked up): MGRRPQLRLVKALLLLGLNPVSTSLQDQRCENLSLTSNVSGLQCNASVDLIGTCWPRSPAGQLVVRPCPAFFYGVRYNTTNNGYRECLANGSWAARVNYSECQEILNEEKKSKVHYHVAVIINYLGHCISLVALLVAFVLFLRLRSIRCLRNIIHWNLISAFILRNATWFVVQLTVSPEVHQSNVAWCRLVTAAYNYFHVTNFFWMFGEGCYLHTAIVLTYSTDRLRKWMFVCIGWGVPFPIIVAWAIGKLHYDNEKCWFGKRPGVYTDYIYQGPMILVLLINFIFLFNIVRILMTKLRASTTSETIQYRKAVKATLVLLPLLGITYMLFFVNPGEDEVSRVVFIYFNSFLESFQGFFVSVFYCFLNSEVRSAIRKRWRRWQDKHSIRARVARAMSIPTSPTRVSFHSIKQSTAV
# How it was run: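 Single-concentration (25 uM, duplicate) radioligand binding on rat cortical membrane preparations, counted by scintillation after 2 h. Activity scored as signal loss relative to DMSO negative control.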
smiles,measurement,setting,value
COC(=O)c1ccccc1S(=O)(=O)NC(=O)Nc1nc(C)cc(C)n1,outcome,[1],inactive
same,outcome,[2],inactive
COc1cc(OC)nc(Oc2cccc(Oc3nc(OC)cc(OC)n3)c2C(=O)O)n1,outcome,[3],inactive
same,outcome,[4],inactive
O=C=Nc1ccccc1,outcome,[5],inactive
same,AC50,[6],0.499 µM (active)
same,outcome,[7],inactive
same,AC50,[8],0.492 µM (active)
same,outcome,[9],inactive
Oc1ccc(Cl)cc1,outcome,[1],inactive
O=C1Nc2ccc(Cl)cc2C(c2ccccc2)=NC1O (centres undefined),outcome,[4],inactive
Nc1ccc(Cl)c(Cl)c1,outcome,[6],inactive
same,AC50,[7],33.3 µM (active)
same,AC50,[8],10.7 µM (active)
same,outcome,[9],inactive
CN(C)CCC#N,outcome,[5],inactive
same,outcome,[2],inactive
CC(C)[C@@H](C(=O)O[C@@H](C#N)c1cccc(Oc2ccccc2)c1)c1ccc(Cl)cc1,outcome,[3],inactive
same,outcome,[9],inactive
CCCCOCCOCCOCc1cc2c(cc1CCC)OCO2,outcome,[10],inactive
CC(C)(c1ccc(O)cc1)c1ccc(O)cc1,AC50,[10],7.75 µM (active) and 4.05 µM (active) and 10 µM (active)
same,outcome,[11],inactive
same,outcome,[12],inactive
same,outcome,[13],inactive
O=c1c(-c2ccc(O)cc2)coc2cc(O)cc(O)c12,outcome,[14],inactive
Cc1nc(-c2ccc3c(c2)CCN(CCC2CCC(NC(=O)/C=C/c4ccc(F)cc4)CC2)CC3)no1 (centres undefined),outcome,[15],inactive
CSc1ccc(Oc2ccc(S(N)(=O)=O)cc2CN(C)C)cc1C,outcome,[16],inactive
N#CSCSc1nc2ccccc2s1,AC50,[10],5.12 µM (active)
same,AC50,[16],25 µM (active)
CCN(CC)CCOc1ccc(C(=C(Cl)c2ccccc2)c2ccccc2)cc1,AC50,[15],26.5 µM (active)
same,outcome,[16],inactive
same,outcome,[17],inactive
same,AC50,[18],3.9 µM (active)
same,AC50,[14],5.01 µM (active)
same,outcome,[12],inactive
same,AC50,[13],81.6 µM (active)
Cc1nn(C)c(Oc2ccccc2)c1C=NOCc1ccc(C(=O)OC(C)(C)C)cc1,outcome,[13],inactive
COc1cc(C(=O)NC2CCN(C)CC2)ccc1Nc1ncc2c(n1)N(C1CCCC1)CC(F)(F)C(=O)N2C,outcome,[18],inactive
same,AC50,[14],3.01 µM (active)
CN(C)c1ccc(N=NS(=O)(=O)O)cc1,outcome,[19],inactive
same,outcome,[20],inactive
COc1ccc(S(=O)(=O)N2C(=O)[C@@](c3ccccc3OC)(N3C[C@H](O)C[C@H]3C(=O)N(C)C)c3cc(Cl)ccc32)c(OC)c1,outcome,[17],inactive
COCCOC[C@H](CC1(C(=O)NC2CCC(C(=O)O)CC2)CCCC1)C(=O)Oc1ccc2c(c1)CCC2 (some centres undefined),outcome,[11],inactive
Nc1cccc2c(N)cccc12,outcome,[16],inactive
CCN(Cc1cccnc1)C(=O)c1cccc(Cl)c1[C@]1(C)C(=O)N(Cc2ccc(OC)cc2OC)c2ccc(Cl)cc21,outcome,[19],inactive
same,AC50,[17],9.73 µM (active)
same,outcome,[18],inactive
Cc1c2ccccc2c(C)c2c1ccc1ccccc12,outcome,[12],inactive
CCCCCCCCCCCCc1ccccc1S(=O)(=O)O,AC50,[15],11.3 µM (active)
same,AC50,[19],26.2 µM (active)
Cc1ccc(-c2cc(C(F)(F)F)nn2-c2ccc(S(N)(=O)=O)cc2)cc1,outcome,[11],inactive
CCN(CC)C(=S)SSC(=S)N(CC)CC,outcome,[15],inactive
same,outcome,[20],inactive
OCCC(F)(F)C(F)(F)C(F)(F)C(F)(F)C(F)(F)C(F)(F)C(F)(F)C(F)(F)F,outcome,[20],inactive
